Calls of active or inactive are those of the source. Rule as the data show it, unless noted: active = inhibition above about 80%; inactive = the rest.
Tests used:
[1] = hESC survival regulators, cell-based (AID 493140; call rule not given here;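 also: cells exposed to compounds for four days before counting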); settings: human embryonic stem cell survival screen; stronger effect = higher value
[2] = liver-stage malaria parasite growth inhibition, primary screen, cell-based, HepG2, luciferase luminescence, HepG2 viability (AID 624349; in the data active = parasite load remaining mostly below about 12%, no sharp cut-off; inactive = mostly above about 10%;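 also: 100% = mean of DMSO negative control wells on the same plate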); settings: P. berghei liver stage in HepG2, luciferase luminescence, concentration not given here; parasite load remaining: stronger effect = lower value; viability: measured here: HepG2 viability without parasites
[3] = sensitizers of A549 cells to miR-34 induction, primary screen, imaging, A549 dox-inducible miR-34, nuclei and caspase counts (AID 1347080;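 active = compounds whose cell count with miR-34 switched on is under 0.7 times the count with it off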); settings: A549 miR-34 inducible, Hoechst nuclei count, 48 h
[4] = survival rescue of mitochondrial mutant cells in low glucose, primary screen, MELAS cybrids, Rieske KO mouse fibroblasts, CellTiter-Glo (AID 1508586;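 active = mean z-score across replicates of 1.96 or higher in either the MELAS or the Rieske mutant cell line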;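 also: z relative to plate mean and SD of compound and empty wells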)
[5] = LFS_MB_P medulloblastoma growth inhibition, cell-based, chromothripsis tumors, cisplatin or BGB combos (AID 1671449); settings: LFS_MB_P medulloblastoma cells;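 also: cells exposed for 96 hours; 0% = vehicle DMSO and 100% = killing by high DMSO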
[6] = HDN33 neuroblastoma growth inhibition, cell-based, chromothripsis tumors, cisplatin or BGB combos (AID 1671450); settings: HDN33 neuroblastoma cells, stronger effect = higher value;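 also: cells exposed to compound for four days; 0% = vehicle DMSO and 100% = cell killing by high DMSO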
[7] = ICB984 medulloblastoma cell growth inhibition, synergistic combos for chromothripsis tumors, cisplatin or BGB combos (AID 1671451; call rule not given here;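 also: cells exposed for 96 hours before readout; 0% = vehicle DMSO and 100% = killing by high DMSO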); settings: ICB984 medulloblastoma cells, drug combinations, stronger effect = higher value
[8] = LFS_MB_1R medulloblastoma cell growth inhibition, synergistic combos for chromothripsis tumors, cisplatin or BGB combos (AID 1671452); settings: LFS_MB_1R medulloblastoma cells, stronger effect = higher value;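 also: cells exposed for 96 hours before readout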
[9] = HTB85 osteosarcoma cell growth inhibition, synergistic combos for chromothripsis tumors, BGB or cisplatin IC20 combos (AID 1671453); settings: HTB85 osteosarcoma cells, drug combinations, stronger effect = higher value;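 also: cells exposed for 96 hours before readout; 0% = vehicle DMSO and 100% = high DMSO killing control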
[10] = CRL2098 osteosarcoma cell growth inhibition, synergistic combos for chromothripsis tumors, BGB or cisplatin IC20 combos (AID 1671454); settings: CRL2098 osteosarcoma cells, drug combinations, stronger effect = higher value;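 also: cells exposed for 96 h before readout; 0% = vehicle DMSO and 100% = killing by high DMSO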
[11] = HD-MB03 medulloblastoma cell growth inhibition, synergistic combos for chromothripsis tumors, BGB or cisplatin IC20 combos (AID 1671455; in the data active = inhibition above about 83%;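 also: 0% = vehicle DMSO and 100% = high DMSO as cytotoxic control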); settings: HD-MB03 medulloblastoma cells, stronger effect = higher value
[12] = UWB1.289 ovarian carcinoma cell growth inhibition, synergistic combos for chromothripsis tumors, BGB or cisplatin combos (AID 1671456); settings: UWB1.289 ovarian carcinoma cells, stronger effect = higher value;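 also: cells exposed to compound for four days; 0% = vehicle DMSO and 100% = killing by high DMSO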
[13] = LFS_MB_2R medulloblastoma cell growth inhibition, synergistic combos for chromothripsis tumors, cisplatin combos (AID 1671457); settings: LFS_MB_2R medulloblastoma cells, stronger effect = higher value;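 also: cells exposed to compound for four days before readout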
[14] = MDA-MB-436 breast carcinoma cell growth inhibition, synergistic combos for chromothripsis tumors, BGB or cisplatin combos (AID 1671458; call rule not given here;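 also: cells exposed for 96 hours; 0% = vehicle DMSO and 100% = killing by high DMSO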); settings: MDA-MB-436 breast carcinoma growth inhibition, drug combinations, stronger effect = higher value
[15] = UWB1.289_BRCA1 ovarian cancer growth, cell-based, BGB or cisplatin combinations (AID 1671459); settings: UWB1.289 BRCA1 ovarian carcinoma, drug combinations, stronger effect = higher value
[16] = human astrocyte viability loss, single and combined drugs, cytotoxicity control for chromothriptic childhood tumor combination screen, cell-based, BGB or cisplatin IC20 combos (AID 1671460); settings: Human astrocytes, drug combinations, stronger effect = higher value;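 also: cells exposed to compounds for 96 hours before viability readout; 0% = vehicle and 100% = killing control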
[17] = growth inhibition of BT084 medulloblastoma cells, cell-based, ICGC_MB145, cisplatin and BGB IC40 combos (AID 1671461); settings: drug combinations, stronger effect = higher value;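 also: cells exposed to drugs for 96 hours; 0% = vehicle DMSO and 100% = high DMSO full killing control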
[18] = growth inhibition of RCMB18 medulloblastoma cells, cell-based, cisplatin and BGB IC40 combos (AID 1671462); settings: stronger effect = higher value;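 also: cells exposed to compound for four days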
[19] = growth inhibition of CRL1545 osteosarcoma cells, cell-based, cisplatin and BGB IC20 combos (AID 1671464); settings: stronger effect = higher value;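 also: cells exposed to compound for 96 hours before readout; 0% = vehicle DMSO and 100% = high DMSO killing control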
[20] = stronger effect = lower value, cell number ratio, induced over uninduced
[21] = measured here: relative caspase fold change +Dox/-Dox
[22] = measured here: total cells with miR-34 induction, stronger effect = lower value
[23] = measured here: total cells without miR-34 induction
[24] = MELAS cybrid survival, CellTiter-Glo 48 h, stronger effect = higher value
[25] = Rieske KO mouse fibroblast survival, CellTiter-Glo 72 h
[26] = measured here: combination with BGB IC40, at 0.05 µM
[27] = measured here: with BGB IC20 combination, at 0.5 µM
[28] = measured here: with cisplatin IC20 combination, at 0.5 µM
[29] = measured here: combination with cisplatin, at 0.5 µM
[30] = measured here: combination with cisplatin, at 5 µM

## CC(C)(C)CC(C)(C)c1ccc(OCOCCOCCO)c(Cc2cc(C(C)(C)CC(C)(C)C)cc(Cc3cc(C(C)(C)CC(C)(C)C)ccc3OCOCCOCCO)c2OCOCCOCCO)c1
[1]
  survival: 1.75 (inactive)
[2]
  parasite load remaining: 112% (inactive)
  viability: 98.8%
[3]; [20]
  fold change: 0.877 (inactive)
[3]; [21]
  fold change: 1.23
[3]; [22]
  cell count: 7920
[3]; [23]
  cell count: 9040
[4]; [24]
  z-score: -2.08 (inactive)
[4]; [25]
  z-score: -1.21

## COc1ccccc1S(=O)(=O)Nc1ccc2c(c1)CN(C)C(=O)N2
[3]; [20]
  fold change: 1.02 (inactive)
[3]; [21]
  fold change: 0.364
[3]; [22]
  cell count: 6410
[3]; [23]
  cell count: 6310
[4]; [24]
  z-score: 0.202 (inactive)
[4]; [25]
  z-score: -0.445
[5]; at 0.5 µM, stronger effect = higher value
  inhibition: -27% (inactive)
[5]; measured here: combination with BGB IC20, at 0.005 µM
  inhibition: -35.7%
[5]; measured here: combination with BGB IC40, at 0.005 µM
  inhibition: -46.6%
[5]; [26]
  inhibition: -41.2%
[5]; measured here: combination with cisplatin, at 0.5 µM, stronger effect = higher value
  inhibition: -73.8%
[5]; measured here: combination with cisplatin, at 5 µM, stronger effect = higher value
  inhibition: 27.9%
[6]; BGB combo, at 5 µM
  inhibition: 10.4%
[6]; at 0.5 µM
  inhibition: -28.2% (inactive)
[6]; cisplatin combo, at 5 µM
  inhibition: 19.3%
[6]; [27]
  inhibition: -28.2%
[6]; [28]
  inhibition: -25.5%
[6]; single agent, at 5 µM
  inhibition: 26.1%
[7]; BGB IC20 combo, at 0.005 µM
  inhibition: 0.625%
[7]; BGB IC40 combo, at 0.005 µM
  inhibition: -32.2%
[7]; BGB IC40 combo, at 0.05 µM
  inhibition: 2.94%
[7]; at 0.5 µM
  inhibition: -27.9% (inactive)
[7]; cisplatin combo, at 0.05 µM
  inhibition: -1.96%
[7]; cisplatin combo, at 0.5 µM
  inhibition: -28%
[7]; cisplatin combo, at 5 µM
  inhibition: -22.2%
[7]; measured here: 5 uM single agent, at 5 µM
  inhibition: -15.3%
[8]; at 0.5 µM
  inhibition: -15.2% (inactive)
[8]; [26]
  inhibition: -24.6%
[8]; [29]
  inhibition: -10.4%
[8]; [30]
  inhibition: 42.8%
[9]; at 0.5 µM
  inhibition: -7.92% (inactive)
[9]; measured here: with BGB IC20, at 0.5 µM
  inhibition: 9.14%
[9]; measured here: with BGB IC20, at 5 µM
  inhibition: 38.2%
[9]; measured here: with cisplatin IC20, at 0.5 µM
  inhibition: -13.9%
[9]; measured here: with cisplatin IC20, at 5 µM
  inhibition: 31.4%
[9]; single agent, at 5 µM
  inhibition: 32.5%
[10]; at 0.5 µM
  inhibition: -31.4% (inactive)
[10]; measured here: combination with BGB at IC20, at 0.5 µM
  inhibition: 0.952%
[10]; measured here: combination with cisplatin at IC20, at 0.5 µM
  inhibition: -85.9%
[11]; at 0.5 µM
  inhibition: -5.44% (inactive)
[11]; measured here: combo with BGB at IC20, at 0.5 µM
  inhibition: -9.22%
[11]; measured here: combo with cisplatin at IC20, at 0.5 µM
  inhibition: -6.26%
[12]; at 0.5 µM
  inhibition: -14.3% (inactive)
[12]; measured here: inhibition with BGB combination, at 0.05 µM
  inhibition: -45%
[12]; measured here: inhibition with cisplatin combination, at 0.05 µM
  inhibition: -24.9%
[13]; at 0.5 µM
  inhibition: -17.7% (inactive)
[13]; [29]
  inhibition: -4.41%
[13]; [30]
  inhibition: 24.4%
[14]; at 0.5 µM
  inhibition: -11.9% (inactive)
[14]; measured here: BGB combination, at 0.5 µM
  inhibition: -2.15%
[14]; measured here: BGB combination, at 5 µM
  inhibition: -5.52%
[14]; measured here: cisplatin combination, at 0.5 µM
  inhibition: -32.4%
[14]; measured here: cisplatin combination, at 5 µM
  inhibition: -10.1%
[15]; BGB combination, concentration series, at 5 µM
  inhibition: 37.7%
[15]; at 0.5 µM
  inhibition: -12% (inactive)
[15]; cisplatin combination, concentration series, at 5 µM
  inhibition: 55.6%
[16]; at 0.5 µM
  inhibition: 9.7% (inactive)
[16]; measured here: combo with BGB IC20, at 0.5 µM
  inhibition: 13.1%
[16]; measured here: combo with cisplatin IC20, at 0.5 µM
  inhibition: 4.75%
[17]; at 0.5 µM
  inhibition: -13.5% (inactive)
[17]; cisplatin combination, at 0.5 µM
  inhibition: -9.06%
[17]; cisplatin combination, at 5 µM
  inhibition: 15.1%
[17]; measured here: BGB IC40 combination 0.05 uM, at 0.05 µM
  inhibition: -35.9%
[17]; single agent, at 5 µM
  inhibition: 28.1%
[18]; at 0.5 µM
  inhibition: -15.3% (inactive)
[18]; cisplatin combo, at 5 µM
  inhibition: 7.58%
[18]; measured here: BGB IC40 combination, at 0.05 µM
  inhibition: -26.3%
[18]; [29]
  inhibition: -32.4%
[18]; single agent, at 5 µM
  inhibition: 7.98%
[19]; at 0.5 µM
  inhibition: -26.6% (inactive)
[19]; [27]
  inhibition: -39.9%
[19]; [28]
  inhibition: -21.9%
[19]; single agent, at 0.05 µM
  inhibition: -32%
[19]; single agent, at 5 µM
  inhibition: 6.08%

— PubChem BioAssay
